Screening results as filed in PubChem BioAssay.
Hits are enriched below; roughly 2.8% of the tested compounds scored in any of these assays.
SNCA expr inhib: SNCA gene expression inhibition | HEK-293 SNCA-luciferase knock-in, luminescence, 24 h | Potency, µM (series often up to 57.2 µM), without a hit: at the highest dose activity change, negative = inhibition, most hits filed as inhibitors | 140,000 tested, 0.17% active | AID 1671194;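 note: potency is the fitted concentration of half-maximal effect; plate controls were DMSO cells for no effect and cell-free wells for full effect; nearly all actives have a fitted effect of over 45% in size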
KDM5B inh: inhibitors of human KDM5B histone demethylase; Q9UGL1; 220,000 tested, 2.6% active; AID 1347165; KDM5B demethylase, FDH-coupled NADH fluorescence (FDH is formaldehyde dehydrogenase); Potency, µM (top dose mostly 57.7 µM), actives largely listed as inhibitors; note: potency is the fitted concentration of half-maximal effect; 0% is about no effect; nearly all actives have a fitted effect of over 70% in size
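Coupled FDH/NAD⁺ fluorescence readout. KDM5BΔAP 200 nM final; compound titration, 10 min RT preincubation; substrate mix 12.5 µM H3K4me3, 25 µM 2-OG, 50 µM Fe(II), 100 µM ascorbate, 0.25 mM NAD⁺, 0.25 U/mL FDH; ΔRFU over 30 min.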
IP6K1 inhibitor: blocks human inositol hexakisphosphate kinase 1; Q92551; IP6K1 kinase, ADP-Glo luminescence, 2 h; hits give low values; activity change, % (series mostly up to about 58 µM); 140,000 tested, 0.81% active; in the data active = activity change below about -25%; note: % is set by controls: 0 for no effect and ±100 for the full control effect
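ADP-Glo luminescence measures ADP made by human IP6K1 during a 2 h RT reaction with ATP/IP6 (mix at 1.3 mM/130 uM); top library doses 57.5 and 19.1 uM final.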
HEK293 viab: reduces viability of HEK-293 SNCA reporter cells; HEK-293-SNCA-luc viability, GF-AFC fluorescence, 24 h; Potency, µM (doses to about 57.1 µM), without a hit: at the highest dose activity change, negative = cytotoxicity, most hits filed as cytotoxic; 150,000 tested, 0.12% active;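 note: potency is the fitted concentration of half-maximal effect; 0% = DMSO-treated cells and -100% = medium-only wells without cells; nearly all actives have a fitted effect of over 30% in size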
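Cytotoxicity counterscreen: after 24 h compound treatment of genome-edited SNCA-luciferase HEK-293 cells, live-cell protease substrate GF-AFC read by fluorescence after 30 min; activity scaled between DMSO (0%) and medium-only (-100%), curves Hill-fitted.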
Numbers without * were called inactive; i = inactive; ? = inconclusive; . = not tested or not shown; [ ] = remark or other dose. Unless noted, calls come from the whole dose curve; as a rule, active = well fitted curve in the direction sought with a large enough effect; inconclusive = small, poorly fitted or top-dose-only effect, or another doubt; inactive = no such curve, though single readings can be large; an effect the other way counts as inactive or inconclusive.

SMILES	SNCA expr inhib	KDM5B inh	IP6K1 inhibitor	HEK293 viab
Cc1noc(-c2ccn3c(CNC(=O)c4cc5ccccc5[nH]4)nnc3c2)n1	2.3%	?	27.6	-9.9%
O=C(NCc1nnc2ccc(-c3ccccc3)nn12)c1ccc(Cl)cc1	1.1%	28.2µM*	5.2	-15.1%
Cc1ncc(CC(=O)NCc2ccc3[nH]c(-c4ccccc4F)c(C)c3c2)c(=O)[nH]1	85.1%	?	-5.3	4.0%
N#Cc1ccc(CCC(=O)NCc2cccc(F)c2)cc1	.	i	.	.
Cc1ccc(-n2ncc3c(Nc4cccc5c4CCCC5)ncnc32)cc1	.	i	.	.
CC1=C[C@@H](CN2CCN(c3cnccn3)CC2)[C@H](C(C)C)C[C@H]1Cc1nnc(-c2ccccc2)o1	?	28.2µM*	-16.3	?
O=C(NC1CC1)c1nc(-c2ccc(Cl)cc2Cl)c2ccccn12	9.3%	28.2µM*	2.0	2.2%
Cc1noc(-c2cccn3c(CNC(=O)c4cc(F)cc(F)c4)nnc23)n1	-19.3%	?	-0.4	-0.8%
Cc1ccc(-c2ccccc2CN2CCC(C(=O)N3CCCC3)CC2)cc1Cl	.	.	-3.3	.
O=C(CCc1ccccc1)NCc1nnc2ccc(-c3ccccc3)nn12	18.6%	28.2µM*	2.9	-4.5%
O=C(NCc1nnc2cc(-c3nc(C4CC4)no3)ccn12)c1ccncc1	5.2%	28.2µM*	13.5	-4.6%
COc1ccc2[nH]c3c(c2c1)CCNC31CCN(C(=O)C2CC2)CC1	-21.7%	?	-3.0	0.3%[12.5 µM]
COc1ccc(CCC(=O)N[C@@H]2CN(c3ncccn3)C[C@H]2CN(C)C)cc1	-13.8%	22.4µM*	-1.1	0.3%
COc1ccccc1OCc1cc(C(=O)NC[C@H]2C[C@H]3C=C[C@H]2C32CC2)n[nH]1	119.1%	i	7.9	0.4%
CCN1CCN(CCNC(=O)CCC[C@@H]2[C@H]3CCCN4CCC[C@@H](CN2C(C)=O)[C@@H]34)CC1	-15.7%	i	0.5	9.0%
COc1ccc(CC(=O)N2CC[C@@H](CC(=O)O)[C@@H](CC3=NCCc4cc(OC)c(OC)cc43)C2)cc1	6.1%	31.6µM*	15.4	5.9%
Cc1cc(C)c(CNC(=O)c2nc(-c3ccnn3C)cc3c2ccn3C(C)C)c(=O)[nH]1	13.2%[87.6 µM]	31.6µM*	-11.3	2.4%[87.6 µM]
CCn1c(=O)c2ccnn2c2ccc(C(=O)O)cc21	-17.2%	22.4µM*	-12.0	-1.5%
CCCCN(Cc1ccccc1)S(=O)(=O)c1cc(Br)cc2c1N(C(=O)C1CC1)CC2	-17.9%	i	-7.9	3.3%
O=C1NC2(CCN(Cc3ccc(F)cc3)CC2)Oc2ccccc21	-16.9%[87.6 µM]	i	3.2	4.9%[87.6 µM]
O=C(Nc1ccncc1)C1=NO[C@@H]2CN(CCc3ccccc3)C[C@H]12	-3.9%[87.6 µM]	i	21.1	4.5%[87.6 µM]
Cc1ccc(NC(=O)c2cc(NC(=O)C3CC3)cc3nc(C)ccc23)cc1	3.7%	?	-1.7	4.9%
COc1ccc(-c2cc3c(=O)n(CCNC(=O)c4ccc5c(c4)OCO5)ccn3n2)cc1	58.7%	6.31µM*	-11.9	-3.9%
CC(=O)Nc1cccc(-c2cnc3[nH]cc(CC(=O)N4CCOCC4)c3c2)c1	41.5%[87.6 µM]	31.6µM*	5.5	4.7%[87.6 µM]
CC1(C(=O)NCCc2ccccn2)CCc2cnc(NCc3ccccc3)nc21 (stereo unspecified)	?	31.6µM*	-9.2	2.3%[87.6 µM]
SMILES	SNCA expr inhib	KDM5B inh	IP6K1 inhibitor	HEK293 viab
O=C(C1CCCN1c1nc2ncccc2o1)N1CCCC1 (stereo unspecified)	-13.0%[87.6 µM]	39.8µM*	0.6	-10.8%[87.6 µM]
O=C1Nc2ccc(-c3ccc4c(c3)OCO4)cc2C(=O)N2CCN(C(=O)COc3ccccc3)C[C@H]12	4.0%	28.2µM*	-14.1	-1.4%
O=C(NCc1ccncc1)c1nc(-c2cccnc2)c2cnccn12	9.2%	?	-11.2	8.1%
Cc1ccc(-c2noc(CNC(=O)c3ccc(C(C)(C)C)cc3)n2)cc1	57.9%	i	-19.0	5.9%
COC[C@@H]1CN(c2cnccn2)C[C@H]1C(=O)NCCCn1cccn1	-1.2%	20µM*	13.7	3.7%
CCn1c(C)cc(C(=O)CSc2nc3ccc(OC)cc3[nH]2)c1C	.	i	.	.
CCN1/C(=C/C=C2/SC(=Nc3cccc4ncccc34)N(C)C2=O)Sc2ccccc21	.	i	.	.
O=C(Cn1ccn2nc(-c3ccc(F)cc3)c(CO)c2c1=O)NCc1ccc(F)cc1F	-1.5%	i	3.5	6.1%
CN(C)c1cccc(C(=O)NC2CCN(c3cc(-c4ccc(F)cc4)[nH]n3)CC2)c1	233.8%	i	23.6	9.1%
O=C(c1ccc2cc[nH]c2c1)N1C[C@@H](CO)[C@H](c2nc(C3CC3)no2)C1	6.7%	31.6µM*	-3.8	2.4%
COc1ccc(-c2c(C)oc3cc(OCC(=O)Nc4ccc5c(c4)OCCO5)ccc3c2=O)cc1	.	i	.	.
COc1ccc(CN2CCNC(=O)C2CC(=O)NCc2ccco2)c(F)c1 (stereo unspecified)	7.8%	10µM*	4.3	1.7%
COCc1ccc2c(c1)c(OC(C)(C)C(=O)NC1CC1)nn2Cc1ccccc1	23.6%[87.6 µM]	35.5µM*	-3.8	-4.1%[87.6 µM]
CCc1ccc(NC(=O)c2cc3n(n2)CC(c2ccc4c(c2)OCO4)OC3)cc1 (stereo unspecified)	-20.2%	31.6µM*	-1.3	0.5%
Cc1cn2nc(C(=O)NCc3ccccn3)cc2c(=O)[nH]1	26.2%	?	-11.0	2.7%
COc1ccc(-c2nc(-c3nnn4c3COC(c3ccc(C)cc3)C4)no2)cc1OC (stereo unspecified)	-4.0%	14.1µM*	6.2	-8.8%
CCn1cc(S(=O)(=O)N2CCC3(CC2)N(CC2CC2)C(=O)CS3=O)cn1 (stereo unspecified)	?	i	1.5	1.2%
O=[S+]1([O-])NC2(CCN(CC3CCCC3)CC2)COc2ccccc21	6.5%	79.4µM*	15.0	-8.2%
COc1ccc(CNC(=O)c2cc3c(N4CCSCC4)nc(C)cn3n2)cc1	29.8%	?	6.2	-5.1%
Cc1ccc(NC(=O)Cc2c[nH]c3ccccc23)cc1F	.	i	.	.
Cc1ccc(C(=O)N2CCC(N3CCCCCC3=O)CC2)cc1	-16.6%[87.6 µM]	35.5µM*	21.4	-4.4%[87.6 µM]
Cc1ccc(-n2cccc2CC(=O)NC2CCCCC2)cc1	3.9%	i	6.4	-3.3%
CNC(=O)c1ccc(NC(=O)C2CCN(S(=O)(=O)c3ccc4c(c3)CCC4)CC2)cc1	.	i	.	.
CC(=O)N1CCCC2(C1)CN(C)c1ccc(C(=O)NCCc3ccccc3)cc12 (stereo unspecified)	-10.2%[87.6 µM]	35.5µM*	4.3	-0.4%[87.6 µM]
O=C(NCc1nnc2ccc(-c3ccc(F)cc3)nn12)c1ccoc1	-15.6%	?	16.2	-5.2%
